# Assay outcomes: PubChem, National Center for Advancing Translational Sciences (NCATS)
# Compounds with a hit are over-represented: about 19% of the library has one in this group of screens.
# IL-1B inflam inh = inflammasome signaling inhibition, IL-1 beta readout; activity change, % at 57.5 µM; AID 743279; THP-1 LPS/ATP IL-1B secretion, AlphaLISA, 16 h; stronger effect = lower value; hit rate 4.7% among 360,000; in the data active = activity change below about -50%; inconclusive = mostly about -30% to -49%
#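 Secreted IL-1B measured by AlphaLISA bead assay after 16 h compound exposure of THP-1 cells; compounds (final up to 57.5 uM) added 1 h before LPS (250 ng/mL) and ATP (1.25 mM) stimulation; lower signal means less secretion.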
# HT1080-NT tox = kills 2HG-producing HT-1080-NT fibrosarcoma cells; HT-1080-NT fibrosarcoma viability, CellTiter-Glo ATP luminescence, 48 h; Potency, µM (top dose mostly 46.1 µM), for the others: at the top dose activity, negative = less viability, most hits filed as cytotoxic; hit rate 1.6% among 360,000;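 note: NT is the 2HG producing partner of a matched IDH1 knockdown line; potency is the fitted concentration of half-maximal effect; 0% = DMSO-treated cells and -100% = media-only wells without cells; nearly all actives have a fitted effect of over 55% in size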
#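 Read-out is CellTiter-Glo luminescence after 10 minutes at room temperature, following 48 hours' compound treatment of HT-1080-NT cells (750 cells/well, RPMI, 5% FBS, 37 degrees C).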
# DT40 TDP1 CPT = growth inhibition of DT40 Tdp1-/-;hTDP1 cells with camptothecin (screen for TDP1 inhibitors); chicken DT40 Tdp1-/-;hTDP1 cells + 20 nM CPT, ATP luminescence, 48 h; Potency, µM (series often up to 46.2 µM), for inactives: at the top dose activity change, negative = growth inhibition, hits mostly inhibitors; hit rate 12% among 420,000; note: potency is the fitted concentration of half-maximal effect; nearly all actives have a fitted effect of over 55% in size
#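 Cell growth measured by CellTiter-Glo luminescence after a minimum 48 h, 37 C compound exposure with 20 nM CPT in Tdp1-knockout DT40 cells stably expressing hTDP1, seeded 400/well; qHTS titration format.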
# TDP1 cell noCPT = qHTS for Inhibitors of human tyrosyl-DNA phosphodiesterase 1 (TDP1): qHTS in cells in absence of CPT; DT40 Tdp1-/- hTDP1 cells, no CPT, ATP luminescence, 48 h; Potency, µM (titrated, usually from 46.2 µM), inactives show at the highest dose activity change, negative = growth inhibition, most hits filed as inhibitors; hit rate 15% among 420,000; AID 686978, 2013; note: potency is the fitted concentration of half-maximal effect; nearly all actives have a fitted effect of over 55% in size
#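 Stably hTDP1-transfected Tdp1-null chicken DT40 cells were treated with library compounds minus camptothecin and grown for at least 48 hr at 37 °C, after which cellular ATP was quantified by luminescence.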
# HT1080 IDH1KD tx = kills HT-1080 cells with IDH1 knockdown | HT-1080 IDH1 knockdown viability, ATP luminescence, 48 h | Potency, µM (highest dose often 46.1 µM), without a hit: at the highest dose activity, negative = toxicity, usual class: cytotoxic | hit rate 2% among 360,000 | AID 686971;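 note: potency is the fitted concentration of half-maximal effect; 0% = DMSO wells and -100% = cell-free medium wells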
#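 Assay cells: HT-1080 with IDH1 knockdown, 750 per well, RPMI/5% FBS. Exposure: 48 h at 37 °C following 2 h pre-incubation. Read: CellTiter-Glo luminescence; fitted concentration-response, curve class assigned.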
# uPA surface inh = inhibitors of cell surface uPA generation. cell surface uPA generation assay, qHTS. Potency, µM (titrated, usually from 38.3 µM), for inactives: at the top dose activity change, negative = inhibition, hits mostly inhibitors. hit rate 0.31% among 330,000. AID 540303; active = well fitted inhibition curve with a large enough effect; inconclusive = small, poorly fitted or top-dose-only effect; inactive = no such curve, though single readings can be large or run the other way; tested in mouse RAW 264.7 cells; note: potency is the fitted concentration of half-maximal effect; nearly all actives have a fitted effect of over 55% in size
# An asterisk follows results filed as active; ? = inconclusive; / = no result shown; ! = a repeat was not active. Unless noted, calls come from the whole dose curve; as a rule, active = well fitted curve in the direction sought with a large enough effect; inconclusive = small, poorly fitted or top-dose-only effect, or another doubt; inactive = no such curve, though single readings can be large; an effect the other way counts as inactive or inconclusive. Unless noted, % is set by controls: 0 for no effect and ±100 for the full control effect.
SMILES,IL-1B inflam inh,HT1080-NT tox,DT40 TDP1 CPT,TDP1 cell noCPT,HT1080 IDH1KD tx,uPA surface inh
O=C(Nc1ccc(NC(=O)c2cccs2)cc1)c1cccs1,-23,-20%,-14%,-13%,-17%,4%
O=C(NCCCN1CCOCC1)c1cc2ccccc2cc1O,26,-11%,-7%,-19%,-8%,1%
COc1cc(OC)cc(C(=O)OCC(=O)NC2CCCCCCC2)c1,18,-1%,-26%,?,-2%,/
COc1ccc(OC)c(NC(=O)Cc2c(C(=O)O)n(C)c3ccc(C)cc23)c1,/,/,-30%,-4%,/,/
Cc1ccc(C)c(N2C(=O)c3ccc(C(=O)Nc4ccccn4)cc3C2=O)c1,17,3%,1%,2%,6%,/
O=C(Nc1ccc(Br)cc1)c1ccc(F)c(S(=O)(=O)NCc2cccs2)c1,-55*,?,15µM*,21µM*,?,-13%
COCCCNC(=O)CN1C(=O)/C(=C\c2ccc(C)cc2)Sc2ccccc21,0,-7%,?,?,1%,0%
CCCCN1C[C@H](CSC)[C@@H](CC(=O)Nc2ccc(OC)cc2)C1=O,-20,3%,-9%,?,4%,/
Cc1cc(-c2ccc(S(=O)(=O)N(C)c3ccc(C)c(C)c3)s2)on1,24,?,3.3µM*,4.1µM*,?,?
Cc1cccc(-n2c(=O)cc(N3CCN(c4ccc(F)cc4)CC3)[nH]c2=O)c1,14,0%,?,18µM*,1%,-1%
O=C(Nc1ccc(O)c2c(=O)cc(-c3cccc(Cl)c3)oc12)c1cccc(Cl)c1,5,10%,7.3µM*,8.2µM*,2%,-16%
CC1Sc2ccc(C(=O)N(CCc3ccccc3)Cc3ccccc3)cc2NC1=O (stereo not drawn),-25,-29%,21µM*,?,?,/
CC1=C(C(=O)OC2CCCC2)C(c2ccccc2Cl)CC(=O)N1 (stereo not drawn),/,/,16µM*,13µM*,/,/
CSc1ccc(OC2(C)CCN(Cc3ccc(OC(F)(F)F)cc3)C2)cc1 (stereo not drawn),18,-5%,-27%,?,13%,/
CCNC(=O)C1(C)CCCN(C(=O)c2cccnc2Oc2ccccc2)C1 (stereo not drawn),21,17%,12%,-20%,17%,/
COc1cccc(CNC(=O)c2ccc(NC(=O)N3CCCCc4ccccc43)cc2)c1OC,/,/,?,16µM*,/,/
CC(C)(C)OC(=O)N1CCC(c2c(C(=O)NCc3cccs3)cnn2-c2cccc(F)c2)CC1,/,/,?,16µM*,/,/
O=C(NCCOc1ccccc1)C1C(=O)Nc2ccccc2C(=O)N1C1CCCCC1 (stereo not drawn),-7,0%,3%,-6%,-2%,/
Cc1ccc2nc(C3CCCCC3)c(Cc3ccccc3)n2c1,-14,?,15µM*,16µM*,?,/
CCCCc1nnc(NC(=O)CSCc2cc(=O)n3cc(C)sc3n2)s1,-6,-3%,-5%,10%,-6%,-9%
CC(OC(=O)CNC(=O)c1ccc2ccccc2c1)C(=O)N(C)C1CCCCC1 (stereo not drawn),-5,6%,-15%,-13%,5%,3%
Cc1cc(C)nc(NC(=O)c2cc(-c3ccc(C)s3)nc3ccccc23)c1,-15,-5%,?,21µM*,-1%,2%
Cc1ccc(-c2cc3nn(-c4ccccc4)c(N)c3c(=O)o2)cc1,-56*,?,?,21µM*,-11%,-5%
CCC(=NCc1ccc(Cl)c(Cl)c1)c1nc(-c2ccco2)oc1O,-64*,-19%,?,?,?,-6%
O=S1(=O)C=C(SCc2ccc(Cl)c(Cl)c2)Nc2ccccc21,-11,?,23µM*,?,?,-9%
